Experimental data: the supplement of paper PMC11732987, “Enantioselective OTUD7B fragment discovery through chemoproteomics screening and high-throughput optimisation” (Communications Chemistry, 2025)

Columns and labels:
Assay in all cases: log2 ratio of Biotin-Ahx-Ub-VS probe labelling (fragment/DMSO); higher = less target engagement (more negative = stronger competition), active = hit call of the paper (q ≤ 0.05, log2 ratio ≤ -1)
Details in all cases: compound concentration: 200 uM; treatment time: 3 h
USP42 = molecular target: T1, USP42 (UniProt Q9H9J4)
T1 sequence (whole entry): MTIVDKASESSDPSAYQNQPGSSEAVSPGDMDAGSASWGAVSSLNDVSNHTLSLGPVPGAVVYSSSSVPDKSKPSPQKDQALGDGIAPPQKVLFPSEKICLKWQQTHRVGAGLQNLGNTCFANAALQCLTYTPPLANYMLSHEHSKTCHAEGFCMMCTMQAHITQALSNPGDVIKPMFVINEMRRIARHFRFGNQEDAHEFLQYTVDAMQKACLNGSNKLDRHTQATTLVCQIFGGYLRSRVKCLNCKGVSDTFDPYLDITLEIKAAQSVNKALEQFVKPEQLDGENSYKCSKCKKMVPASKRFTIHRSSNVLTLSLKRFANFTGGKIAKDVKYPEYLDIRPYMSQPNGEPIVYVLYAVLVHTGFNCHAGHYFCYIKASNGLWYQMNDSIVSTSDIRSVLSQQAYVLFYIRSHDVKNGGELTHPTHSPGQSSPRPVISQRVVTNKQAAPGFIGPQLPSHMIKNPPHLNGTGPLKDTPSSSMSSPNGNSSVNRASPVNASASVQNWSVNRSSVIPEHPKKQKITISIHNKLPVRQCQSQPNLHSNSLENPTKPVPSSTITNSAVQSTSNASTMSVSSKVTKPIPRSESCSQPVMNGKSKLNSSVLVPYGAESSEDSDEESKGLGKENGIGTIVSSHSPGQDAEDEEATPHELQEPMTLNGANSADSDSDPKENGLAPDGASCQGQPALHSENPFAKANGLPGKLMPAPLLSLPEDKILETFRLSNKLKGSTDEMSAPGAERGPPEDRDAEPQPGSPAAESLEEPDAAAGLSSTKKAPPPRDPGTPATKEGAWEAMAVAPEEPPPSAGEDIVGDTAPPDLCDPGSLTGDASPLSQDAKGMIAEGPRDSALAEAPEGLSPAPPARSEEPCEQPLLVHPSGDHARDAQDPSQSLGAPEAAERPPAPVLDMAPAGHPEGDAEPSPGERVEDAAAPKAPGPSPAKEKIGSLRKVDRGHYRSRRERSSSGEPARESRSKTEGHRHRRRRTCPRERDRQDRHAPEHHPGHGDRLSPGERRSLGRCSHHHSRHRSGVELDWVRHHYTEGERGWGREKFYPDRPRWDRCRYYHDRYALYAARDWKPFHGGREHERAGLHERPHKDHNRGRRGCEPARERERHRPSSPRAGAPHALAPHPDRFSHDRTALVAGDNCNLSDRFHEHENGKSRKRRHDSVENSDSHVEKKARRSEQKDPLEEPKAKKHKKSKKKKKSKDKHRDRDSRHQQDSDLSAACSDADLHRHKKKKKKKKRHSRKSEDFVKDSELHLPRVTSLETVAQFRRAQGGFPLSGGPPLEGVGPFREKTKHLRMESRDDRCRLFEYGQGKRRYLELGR
Procedure, shortened: (§1)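 Fragment (200 µM) or vehicle was incubated for 3 h with triplicate HEK293T lysate samples of 495 µg, which were then treated with Biotin-Ahx-Ub-VS at 0.5 µM final for 1 h. Labelled DUBs were enriched on NeutrAvidin, digested with LysC and trypsin, and analysed by diaPASEF LC-MS/MS. Values are average log2 fragment/vehicle ratios from an unpaired t-test on global-median-normalised Spectronaut label-free quantities, using proteins with ≥2 unique peptides.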

USP46 = USP46 (UniProt P62068)
Procedure, shortened: as §1

USP47 = molecular target: T2, USP47 (UniProt Q96K76)
T2 sequence (whole entry): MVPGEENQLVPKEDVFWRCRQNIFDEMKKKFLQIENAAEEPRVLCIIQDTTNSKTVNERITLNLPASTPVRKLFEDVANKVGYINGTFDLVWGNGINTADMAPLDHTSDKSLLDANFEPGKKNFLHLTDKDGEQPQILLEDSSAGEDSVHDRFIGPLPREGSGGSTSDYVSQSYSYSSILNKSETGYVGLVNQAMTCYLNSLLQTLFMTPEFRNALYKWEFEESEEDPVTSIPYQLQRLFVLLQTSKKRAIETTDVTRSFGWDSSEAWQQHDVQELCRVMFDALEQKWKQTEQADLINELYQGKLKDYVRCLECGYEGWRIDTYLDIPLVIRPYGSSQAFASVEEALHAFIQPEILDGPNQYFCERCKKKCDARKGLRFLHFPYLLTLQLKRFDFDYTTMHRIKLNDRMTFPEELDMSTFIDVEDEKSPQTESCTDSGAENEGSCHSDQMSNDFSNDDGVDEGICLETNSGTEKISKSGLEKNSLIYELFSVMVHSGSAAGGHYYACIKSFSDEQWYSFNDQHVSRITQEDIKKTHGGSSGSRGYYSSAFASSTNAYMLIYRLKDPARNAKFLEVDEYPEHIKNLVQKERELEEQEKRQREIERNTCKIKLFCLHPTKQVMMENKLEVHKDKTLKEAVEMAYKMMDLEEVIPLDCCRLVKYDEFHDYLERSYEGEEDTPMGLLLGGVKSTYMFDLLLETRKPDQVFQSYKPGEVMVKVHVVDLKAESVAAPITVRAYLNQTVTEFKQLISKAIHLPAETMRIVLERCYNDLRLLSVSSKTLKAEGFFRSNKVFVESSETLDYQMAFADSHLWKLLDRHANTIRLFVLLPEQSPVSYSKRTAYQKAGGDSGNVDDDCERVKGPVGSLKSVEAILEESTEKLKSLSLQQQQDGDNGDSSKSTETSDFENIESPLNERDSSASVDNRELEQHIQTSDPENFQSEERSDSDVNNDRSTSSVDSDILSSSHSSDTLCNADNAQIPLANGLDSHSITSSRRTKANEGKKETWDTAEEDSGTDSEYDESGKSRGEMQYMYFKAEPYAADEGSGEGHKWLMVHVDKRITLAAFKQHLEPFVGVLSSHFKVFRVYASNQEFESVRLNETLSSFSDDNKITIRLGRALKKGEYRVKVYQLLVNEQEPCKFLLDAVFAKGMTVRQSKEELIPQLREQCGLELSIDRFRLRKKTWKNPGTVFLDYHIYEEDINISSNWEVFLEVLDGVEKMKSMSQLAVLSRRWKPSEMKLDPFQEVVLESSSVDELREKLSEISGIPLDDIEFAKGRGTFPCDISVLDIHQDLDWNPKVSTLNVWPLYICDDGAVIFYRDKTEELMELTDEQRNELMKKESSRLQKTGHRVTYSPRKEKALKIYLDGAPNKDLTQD
Procedure, shortened: as §1

USP48 = molecular target: T3, USP48 (UniProt Q86UV5)
T3 sequence (whole entry): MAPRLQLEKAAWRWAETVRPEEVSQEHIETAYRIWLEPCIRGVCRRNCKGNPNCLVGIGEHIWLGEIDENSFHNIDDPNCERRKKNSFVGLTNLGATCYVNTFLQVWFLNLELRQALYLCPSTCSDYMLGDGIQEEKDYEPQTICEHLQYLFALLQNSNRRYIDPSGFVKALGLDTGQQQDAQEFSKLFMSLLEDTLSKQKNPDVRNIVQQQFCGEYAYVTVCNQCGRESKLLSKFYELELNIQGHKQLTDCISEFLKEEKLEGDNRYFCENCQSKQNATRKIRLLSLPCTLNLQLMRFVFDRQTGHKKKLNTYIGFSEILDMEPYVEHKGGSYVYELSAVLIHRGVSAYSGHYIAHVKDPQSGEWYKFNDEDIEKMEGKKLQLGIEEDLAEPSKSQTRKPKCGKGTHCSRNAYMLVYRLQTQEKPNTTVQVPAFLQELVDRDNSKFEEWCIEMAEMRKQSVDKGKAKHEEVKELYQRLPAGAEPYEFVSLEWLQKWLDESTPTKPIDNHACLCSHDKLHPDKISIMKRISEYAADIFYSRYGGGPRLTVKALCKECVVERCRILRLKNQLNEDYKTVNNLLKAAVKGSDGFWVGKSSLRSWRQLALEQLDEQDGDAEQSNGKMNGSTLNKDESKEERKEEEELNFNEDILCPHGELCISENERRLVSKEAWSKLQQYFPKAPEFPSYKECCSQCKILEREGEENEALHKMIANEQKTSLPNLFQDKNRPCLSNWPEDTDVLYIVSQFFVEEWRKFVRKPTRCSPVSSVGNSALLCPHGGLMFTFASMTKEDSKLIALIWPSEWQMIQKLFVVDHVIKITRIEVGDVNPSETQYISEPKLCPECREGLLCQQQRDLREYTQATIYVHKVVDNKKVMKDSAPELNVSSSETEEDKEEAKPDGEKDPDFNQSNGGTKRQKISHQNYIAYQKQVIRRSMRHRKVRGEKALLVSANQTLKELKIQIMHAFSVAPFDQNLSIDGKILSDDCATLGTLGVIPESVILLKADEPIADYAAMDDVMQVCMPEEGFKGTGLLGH
Procedure, shortened: as §1

USP5 = molecular target: T4, USP5 (UniProt P45974)
T4 sequence (whole entry): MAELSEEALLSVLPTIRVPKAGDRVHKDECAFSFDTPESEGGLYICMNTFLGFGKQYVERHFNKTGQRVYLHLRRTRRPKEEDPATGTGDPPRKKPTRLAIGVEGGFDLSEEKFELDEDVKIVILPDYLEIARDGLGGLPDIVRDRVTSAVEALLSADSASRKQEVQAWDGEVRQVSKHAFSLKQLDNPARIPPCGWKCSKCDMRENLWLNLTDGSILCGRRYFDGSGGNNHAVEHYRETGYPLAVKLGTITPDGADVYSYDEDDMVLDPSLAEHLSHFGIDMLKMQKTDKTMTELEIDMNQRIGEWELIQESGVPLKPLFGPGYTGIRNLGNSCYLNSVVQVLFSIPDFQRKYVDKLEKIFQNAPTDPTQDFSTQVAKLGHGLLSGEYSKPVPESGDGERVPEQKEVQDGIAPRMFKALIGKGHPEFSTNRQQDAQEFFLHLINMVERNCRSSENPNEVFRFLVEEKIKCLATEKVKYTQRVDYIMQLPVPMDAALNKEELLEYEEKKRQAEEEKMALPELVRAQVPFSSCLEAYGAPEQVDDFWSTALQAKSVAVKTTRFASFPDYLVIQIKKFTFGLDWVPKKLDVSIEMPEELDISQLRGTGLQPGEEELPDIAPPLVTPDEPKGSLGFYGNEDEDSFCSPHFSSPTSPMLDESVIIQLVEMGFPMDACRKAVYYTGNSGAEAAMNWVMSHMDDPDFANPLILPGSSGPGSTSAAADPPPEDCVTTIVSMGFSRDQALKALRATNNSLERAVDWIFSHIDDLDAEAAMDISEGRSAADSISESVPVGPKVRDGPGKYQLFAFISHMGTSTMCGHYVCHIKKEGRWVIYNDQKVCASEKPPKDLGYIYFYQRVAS
Procedure, shortened: as §1

USP54 = USP54 (UniProt Q70EL1)
Procedure, shortened: as §1

USP7 = USP7 (UniProt Q93009)
Procedure, shortened: as §1

USP8 = molecular target: T5, USP8 (UniProt P40818)
T5 sequence (whole entry): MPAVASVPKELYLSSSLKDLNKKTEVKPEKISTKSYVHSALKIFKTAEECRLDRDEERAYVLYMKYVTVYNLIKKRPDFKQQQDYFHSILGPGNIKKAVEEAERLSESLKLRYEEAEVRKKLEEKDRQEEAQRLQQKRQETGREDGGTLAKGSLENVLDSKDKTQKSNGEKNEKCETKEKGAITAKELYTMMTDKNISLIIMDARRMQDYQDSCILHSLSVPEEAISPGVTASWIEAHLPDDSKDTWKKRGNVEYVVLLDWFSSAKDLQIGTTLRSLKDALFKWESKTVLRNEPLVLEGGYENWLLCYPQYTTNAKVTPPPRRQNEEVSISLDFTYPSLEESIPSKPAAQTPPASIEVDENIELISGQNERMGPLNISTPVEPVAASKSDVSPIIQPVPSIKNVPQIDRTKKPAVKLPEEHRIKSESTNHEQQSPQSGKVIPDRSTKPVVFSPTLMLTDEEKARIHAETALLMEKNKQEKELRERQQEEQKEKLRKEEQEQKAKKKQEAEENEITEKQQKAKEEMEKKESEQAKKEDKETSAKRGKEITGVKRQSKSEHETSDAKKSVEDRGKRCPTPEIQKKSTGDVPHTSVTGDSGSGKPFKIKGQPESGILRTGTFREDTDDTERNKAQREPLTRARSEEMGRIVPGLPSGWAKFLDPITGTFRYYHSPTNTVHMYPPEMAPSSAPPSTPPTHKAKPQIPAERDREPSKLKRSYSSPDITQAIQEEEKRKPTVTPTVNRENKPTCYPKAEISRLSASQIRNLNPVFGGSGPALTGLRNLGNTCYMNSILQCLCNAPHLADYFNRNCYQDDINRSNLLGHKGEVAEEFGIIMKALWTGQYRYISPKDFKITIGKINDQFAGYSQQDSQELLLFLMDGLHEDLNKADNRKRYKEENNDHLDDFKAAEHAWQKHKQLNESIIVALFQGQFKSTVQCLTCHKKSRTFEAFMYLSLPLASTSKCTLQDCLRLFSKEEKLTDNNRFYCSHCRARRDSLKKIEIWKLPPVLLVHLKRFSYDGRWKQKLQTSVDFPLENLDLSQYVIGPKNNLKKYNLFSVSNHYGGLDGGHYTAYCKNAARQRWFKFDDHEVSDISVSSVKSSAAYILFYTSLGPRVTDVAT
Procedure, shortened: as §1

USP9X = USP9X (UniProt Q93008)
Procedure, shortened: as §1

UniProt O00487 = molecular target: UniProt O00487
Procedure, shortened: as §1

Measured: log2 ratio of Biotin-Ahx-Ub-VS probe labelling

USP7, sequence (Q93009 whole entry, looked up): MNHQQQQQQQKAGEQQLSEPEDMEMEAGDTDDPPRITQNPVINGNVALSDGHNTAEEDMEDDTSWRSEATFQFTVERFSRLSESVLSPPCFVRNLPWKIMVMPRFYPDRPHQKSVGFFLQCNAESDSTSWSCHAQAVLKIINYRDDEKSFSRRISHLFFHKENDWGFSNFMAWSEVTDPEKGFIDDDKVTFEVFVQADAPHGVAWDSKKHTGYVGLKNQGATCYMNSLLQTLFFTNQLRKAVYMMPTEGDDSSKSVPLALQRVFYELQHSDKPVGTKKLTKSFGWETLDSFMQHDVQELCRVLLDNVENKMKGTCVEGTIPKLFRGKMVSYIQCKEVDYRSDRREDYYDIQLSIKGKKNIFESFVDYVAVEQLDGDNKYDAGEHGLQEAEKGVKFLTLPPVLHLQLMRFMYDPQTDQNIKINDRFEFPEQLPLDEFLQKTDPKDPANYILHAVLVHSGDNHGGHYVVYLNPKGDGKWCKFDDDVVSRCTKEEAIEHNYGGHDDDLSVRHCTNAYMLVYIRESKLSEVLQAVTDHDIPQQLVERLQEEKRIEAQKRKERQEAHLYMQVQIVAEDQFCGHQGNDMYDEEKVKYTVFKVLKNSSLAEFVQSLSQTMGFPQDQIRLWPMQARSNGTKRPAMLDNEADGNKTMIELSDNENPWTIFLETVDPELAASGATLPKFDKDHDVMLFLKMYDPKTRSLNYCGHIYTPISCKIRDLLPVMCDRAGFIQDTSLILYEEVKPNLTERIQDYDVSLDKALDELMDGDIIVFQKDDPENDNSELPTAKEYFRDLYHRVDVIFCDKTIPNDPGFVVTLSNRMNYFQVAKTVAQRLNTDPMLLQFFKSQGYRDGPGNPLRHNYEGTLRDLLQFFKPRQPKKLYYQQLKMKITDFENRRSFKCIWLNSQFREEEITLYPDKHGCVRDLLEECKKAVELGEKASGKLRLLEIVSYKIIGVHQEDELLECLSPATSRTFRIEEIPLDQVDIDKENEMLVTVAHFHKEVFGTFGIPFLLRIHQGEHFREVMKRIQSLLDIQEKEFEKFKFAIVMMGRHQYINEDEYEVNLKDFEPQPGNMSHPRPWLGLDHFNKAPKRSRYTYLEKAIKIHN
USP46, sequence (P62068 whole entry): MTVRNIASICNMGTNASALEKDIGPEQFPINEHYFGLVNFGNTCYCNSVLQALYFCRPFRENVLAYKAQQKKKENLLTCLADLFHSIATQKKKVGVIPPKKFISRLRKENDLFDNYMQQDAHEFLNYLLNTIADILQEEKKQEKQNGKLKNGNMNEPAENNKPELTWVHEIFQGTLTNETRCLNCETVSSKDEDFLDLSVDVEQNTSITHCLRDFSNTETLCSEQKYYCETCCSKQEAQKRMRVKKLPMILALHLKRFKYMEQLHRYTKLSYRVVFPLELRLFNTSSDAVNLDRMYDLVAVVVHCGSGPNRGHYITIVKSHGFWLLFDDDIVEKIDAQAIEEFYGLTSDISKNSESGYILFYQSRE
USP54, sequence (Q70EL1 whole entry): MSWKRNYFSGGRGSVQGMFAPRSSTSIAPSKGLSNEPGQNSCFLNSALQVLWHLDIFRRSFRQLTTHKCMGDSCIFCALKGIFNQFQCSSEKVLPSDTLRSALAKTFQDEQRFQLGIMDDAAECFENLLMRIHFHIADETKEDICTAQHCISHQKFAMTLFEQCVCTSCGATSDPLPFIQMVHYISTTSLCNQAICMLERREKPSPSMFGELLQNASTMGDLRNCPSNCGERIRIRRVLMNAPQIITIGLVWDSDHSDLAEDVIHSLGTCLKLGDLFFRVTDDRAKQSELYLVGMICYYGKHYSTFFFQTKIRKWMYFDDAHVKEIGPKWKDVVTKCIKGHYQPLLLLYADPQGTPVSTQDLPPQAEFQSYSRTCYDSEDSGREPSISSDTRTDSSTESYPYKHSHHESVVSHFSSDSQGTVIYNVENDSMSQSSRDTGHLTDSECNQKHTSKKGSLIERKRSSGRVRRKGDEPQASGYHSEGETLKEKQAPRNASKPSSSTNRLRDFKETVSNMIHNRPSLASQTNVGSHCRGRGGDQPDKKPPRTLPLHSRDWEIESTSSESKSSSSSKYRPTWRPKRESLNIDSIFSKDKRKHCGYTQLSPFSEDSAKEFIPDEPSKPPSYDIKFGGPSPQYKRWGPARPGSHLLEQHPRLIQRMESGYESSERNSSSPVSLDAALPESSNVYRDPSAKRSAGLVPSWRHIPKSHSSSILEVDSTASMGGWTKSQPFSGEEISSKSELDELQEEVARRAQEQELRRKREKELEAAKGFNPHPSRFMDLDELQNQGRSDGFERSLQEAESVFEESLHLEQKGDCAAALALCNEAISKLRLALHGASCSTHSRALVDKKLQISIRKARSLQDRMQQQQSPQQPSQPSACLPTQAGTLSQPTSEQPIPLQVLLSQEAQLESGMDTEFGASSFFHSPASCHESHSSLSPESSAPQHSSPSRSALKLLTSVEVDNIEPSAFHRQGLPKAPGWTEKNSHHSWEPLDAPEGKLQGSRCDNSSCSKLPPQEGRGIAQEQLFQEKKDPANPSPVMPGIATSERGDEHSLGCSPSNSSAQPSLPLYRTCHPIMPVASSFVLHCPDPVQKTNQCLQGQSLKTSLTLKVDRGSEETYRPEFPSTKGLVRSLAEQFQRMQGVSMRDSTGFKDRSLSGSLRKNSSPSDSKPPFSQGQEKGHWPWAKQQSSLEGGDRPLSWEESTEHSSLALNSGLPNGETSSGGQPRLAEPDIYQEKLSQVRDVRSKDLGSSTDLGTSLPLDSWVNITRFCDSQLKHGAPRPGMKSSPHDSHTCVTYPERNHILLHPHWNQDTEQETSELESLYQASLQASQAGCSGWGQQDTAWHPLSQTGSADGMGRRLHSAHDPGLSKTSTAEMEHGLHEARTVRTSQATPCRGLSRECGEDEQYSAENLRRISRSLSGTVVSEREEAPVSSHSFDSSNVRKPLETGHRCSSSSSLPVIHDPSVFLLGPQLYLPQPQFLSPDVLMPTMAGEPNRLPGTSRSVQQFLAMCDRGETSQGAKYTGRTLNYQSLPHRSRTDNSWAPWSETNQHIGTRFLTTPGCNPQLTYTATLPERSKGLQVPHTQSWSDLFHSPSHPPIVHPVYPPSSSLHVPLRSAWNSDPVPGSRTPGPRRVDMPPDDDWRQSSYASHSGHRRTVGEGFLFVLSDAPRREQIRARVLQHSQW
UniProt O00487, sequence (O00487 whole entry): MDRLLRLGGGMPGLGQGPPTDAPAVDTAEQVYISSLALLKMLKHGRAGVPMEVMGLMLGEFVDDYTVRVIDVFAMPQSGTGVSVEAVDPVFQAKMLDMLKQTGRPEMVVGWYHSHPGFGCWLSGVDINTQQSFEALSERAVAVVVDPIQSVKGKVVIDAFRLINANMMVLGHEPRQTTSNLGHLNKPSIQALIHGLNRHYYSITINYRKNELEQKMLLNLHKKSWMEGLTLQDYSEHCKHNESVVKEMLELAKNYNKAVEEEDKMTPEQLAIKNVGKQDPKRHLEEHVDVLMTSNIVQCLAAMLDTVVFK

O=C(CCl)N1CCOC2(CCC2)CC1
inactive: USP42 -0.307 | USP46 0.0174 | USP47 -0.785 | USP48 -0.374 | USP5 0.235 | USP54 -0.505 | USP7 -0.145 | USP8 -0.275 | USP9X -0.0935 | UniProt O00487 0.0511
